Assay results reported in PubChem BioAssay AID1986 (Sanford-Burnham Center for Chemical Genomics, 2009).
About 890 (0.31%) of roughly 290,000 compounds were called active. No stated cut-off is given here; in the data, active means inhibition mostly above about 52% (no sharp cut-off); inactive means mostly below about 76%. What follows is part of a selection rich in actives, with near analogues and random picks from the rest.

Assay: cell-free HIV fusion peptide-binding blockers – biochemical, uHTS, fluorescence dequenching, primary screen (AID 1986)
Conditions: 30 min, stronger effect = higher value
[1] = measured here: repeat confirmation average inhibition, at 18.6 µM

## CCN(CC)CCCNC(=O)CNC(=S)N(CCCN1CCOCC1)Cc1cccs1
At 20 µM
  inhibition: -0.5% (inactive)

## O=C(O)c1cccc(NC(=S)N/N=C/c2ccccc2OCc2ccc(Br)cc2)c1
At 20 µM
  inhibition: 65.6% (active)

## C=CCOC(=O)c1cc(-c2ccc(/C=C3\C(=O)NC(=O)C(C#N)=C3C)o2)ccc1Cl
At 20 µM
  inhibition: -2.1% (inactive)

## CN(C)CCN(C(=O)/C=C/c1cccs1)c1nc2c(F)cc(F)cc2s1
At 20 µM
  inhibition: 56.7% (active)

## O=C1c2ccsc2SCCN1Cc1c(F)cccc1Cl
At 20 µM
  inhibition: -0.5% (inactive)

## CC(C)(C)N/N=C/c1c(O)n(-c2ccc(Cl)cn2)c(=O)c2ccccc12
At 20 µM
  inhibition: 4% (inactive)

## COC(=O)c1cc(S(=O)(=O)NCC2CCN(Cc3cccc(Cl)c3)CC2)c[nH]1
At 20 µM
  inhibition: -0.3% (inactive)

## O=C(O)c1cccc(NC(=S)N/N=C/c2cccc(O)c2)c1
At 20 µM
  inhibition: 1.3% (inactive)

## CC(=O)Nc1sc(N/N=C/c2ccccc2)nc1-c1ccc(C)cc1
At 20 µM
  inhibition: 0.1% (inactive)

## CCOC(=O)C1CCN(C(=O)COc2ccc(S(=O)(=O)NC(C)C)cc2Cl)CC1
At 20 µM
  inhibition: -0.9% (inactive)

## CCCOc1cccc(C(=O)N/N=C/c2ccoc2)c1
At 20 µM
  inhibition: 0.4% (inactive)

## Cc1ccsc1/C=C/C1=Cc2c(sc(NC(=O)CSc3n[nH]c(N)n3)c2C#N)C(C)(C)C1
At 20 µM
  inhibition: 2.6% (inactive)

## COc1cccc(/C=N/NC(=S)Nc2cccc(C(=O)O)c2)c1O
At 20 µM
  inhibition: 7.9% (inactive)

## COc1ccc(-n2c(O)c(/C=N/NS(=O)(=O)c3ccc(C)cc3)c3ccccc3c2=O)cc1OC
At 20 µM
  inhibition: 152% (inactive)

## O=C(CCS(=O)(=O)c1ccc2c(c1)NC(=O)CO2)NCCc1ccc(Cl)cc1
At 20 µM
  inhibition: 0.2% (inactive)

## N#C/C(=C/c1ccc(N2CCCCC2)cc1)c1cccc(F)c1
At 20 µM
  inhibition: 1.6% (inactive)

## Cc1c2ccccc2nc2c(F)c(NC(C)C)c(F)c(F)c12
At 20 µM
  inhibition: 36.2% (inactive)

## CCOC(=O)c1cc(-c2ccc(/C=C3/C(=O)NC(=O)C(C#N)=C3C)o2)ccc1Cl
At 20 µM
  inhibition: 65.1% (active)

## COc1cc(/C=N/NC(=S)NCCN2CCOCC2)cc(OC)c1OC
At 20 µM
  inhibition: -0.8% (inactive)

## COc1cc(N2CCCC2)c(OC)cc1/C=C(/C#N)c1cccc(Br)c1
At 20 µM
  inhibition: 51.2% (active)
[1]
  inhibition: 65.1%

## COC(=O)c1cc2c(C)c(C)c3ccccn3c-2c1C(=O)OC
At 20 µM
  inhibition: -1.6% (inactive)

## CC(=O)Nc1sc(N/N=C\c2ccc(O)cc2)nc1-c1cccs1
At 20 µM
  inhibition: -0.1% (inactive)

## CCOc1ccc(NC(=O)CSc2ncn[nH]2)c([N+](=O)[O-])c1
At 20 µM
  inhibition: 0.8% (inactive)

## C=CCNC(=O)N[C@@H](Cc1ccccc1)C(=O)OC
At 20 µM
  inhibition: -0.9% (inactive)

## Cc1ccc(-c2cc3c(n2-c2ccc(C(=O)O)cc2)CCCC3=O)cc1
At 20 µM
  inhibition: 9.8% (inactive)

## O=C1NN(c2ccccc2)C(=O)/C1=C\c1ccc(-c2cc([N+](=O)[O-])ccc2O)o1
At 20 µM
  inhibition: 53.6% (inactive)
[1]
  inhibition: 15%

## CC(=O)Nc1sc(N/N=C/c2ccc(C)cc2)nc1-c1ccc(C)cc1
At 20 µM
  inhibition: -3% (inactive)

## CC(=O)Nc1sc(/C(C#N)=C\c2cccc(Cl)c2)nc1-c1ccc(C)cc1
At 20 µM
  inhibition: 61.1% (active)
[1]
  inhibition: 75.8%

## Cc1cccn2c(=O)c3cc(C(=O)NCc4cccnc4)c(=N)n(C)c3nc12
At 20 µM
  inhibition: -1.4% (inactive)

## COc1cc(N2CCCC2)c(OC)cc1/C=C(/C#N)c1ccc(Br)cc1
At 20 µM
  inhibition: -0.2% (inactive)

## O=C(O)c1cc(-c2ccco2)nn1-c1ccc(Cl)cc1
At 20 µM
  inhibition: 72.4% (inactive)
[1]
  inhibition: 4.8%

## Cc1cccc(Nc2nnc(SCC(=O)NCc3cccs3)s2)c1
At 20 µM
  inhibition: -0.3% (inactive)

## COc1c(O)cc2c(c1O)C(=O)CC(c1ccccc1)O2 (centres undefined)
At 20 µM
  inhibition: -1.5% (inactive)

## Cc1ccc(C)n1-c1ccc(C(=O)O)cc1
At 20 µM
  inhibition: -0.4% (inactive)

## Cc1c2ccccc2nc2c(F)c(NCCO)c(F)c(F)c12
At 20 µM
  inhibition: 23.4% (inactive)

## N#C/C(=C/c1ccc(N2CCCCCC2)o1)c1cccc(F)c1
At 20 µM
  inhibition: 3.6% (inactive)

## O=C(c1cccnc1)N1CCN(Cc2ccc3c(c2)OCO3)CC1
At 20 µM
  inhibition: 2.7% (inactive)

## Cc1cc(C)c2nc(N3CCC(C(=O)NCCCN4CCCC4=O)CC3)sc2c1
At 20 µM
  inhibition: -0.6% (inactive)

## CCOC(=O)c1cc2c(=O)n3cccc(C)c3nc2n(C)c1=N
At 20 µM
  inhibition: 59.9% (active)

## COC(=O)[C@H](Cc1ccccc1)NC(=O)N1Cc2ccccc2C[C@H]1C(=O)OC
At 20 µM
  inhibition: 1.3% (inactive)

## O=C(Nc1ccncc1)C1CC1c1ccccc1 (centres undefined)
At 20 µM
  inhibition: -0.2% (inactive)

## Cc1ccc(NS(=O)(=O)c2cc(C(=O)N3CCN(C)CC3)ccc2C)cc1
At 20 µM
  inhibition: -0.2% (inactive)

## O=C1NN(c2cccc(Br)c2)C(=O)/C1=C/c1ccc(-c2cc([N+](=O)[O-])ccc2O)o1
At 20 µM
  inhibition: 56.9% (active)

## Cc1occc1-c1nnc(SCC(=O)N2CCN(c3ccccc3F)CC2)n1C
At 20 µM
  inhibition: 0.2% (inactive)

## CSc1cccc(NC(=O)c2nnn(Cc3ccccc3)c2N)c1
At 20 µM
  inhibition: -1.1% (inactive)

## CCN(CC)CCN(Cc1cc2cc3c(cc2[nH]c1=O)OCCO3)C(=S)NC
At 20 µM
  inhibition: 2.5% (inactive)

## COc1cc(N2CCCC2)c(OC)cc1/C=C(/C#N)c1cccc(F)c1
At 20 µM
  inhibition: 57.2% (active)

## O=C(CNC(=O)c1ccccc1Br)N/N=C/c1cccnc1
At 20 µM
  inhibition: 0.5% (inactive)

## COc1ccc(C(=O)C23CC4CC(C2)CC(C(=O)c2ccc(OC)cc2)(C4)C3)cc1
At 20 µM
  inhibition: -1.1% (inactive)

## Cc1ccc(NC(=O)CSc2nncn2-c2ccccn2)cc1Cl
At 20 µM
  inhibition: 1.2% (inactive)

## O=C(O)Cn1c2c(c3ccccc31)CCCC2
At 20 µM
  inhibition: -3.7% (inactive)

## CN(C)CCCN(C(=O)/C=C/c1cccs1)c1nc2c(F)cccc2s1
At 20 µM
  inhibition: 0.3% (inactive)

## COc1cccc(/C=N\NC(C)=O)c1OC/C=C/c1ccccc1
At 20 µM
  inhibition: 0.3% (inactive)

## CC(C)NC(=O)c1ccc(CN2CCC(Cc3ccccc3)CC2)cc1
At 20 µM
  inhibition: -0.1% (inactive)

## CC1CC(=O)c2c(cc3c(-c4c(O)cc(O)c5c(O)c6c(cc45)OC(C)CC6=O)c(O)cc(O)c3c2O)O1 (centres undefined)
At 20 µM
  inhibition: 56.7% (active)

## O=C1/C(=C/c2ccncc2)SC(=S)N1N1CCOCC1
At 20 µM
  inhibition: -1.3% (inactive)

## Cc1c(C(=O)N2CCCC2)sc(NC(=O)c2cccs2)c1C#N
At 20 µM
  inhibition: 3.6% (inactive)

## CC(C)OC(=O)c1c2c(n3ccccc13)C(=O)c1ccccc1C2=O
At 20 µM
  inhibition: 103% (active)

## O=C(c1cc(-c2ccco2)nn1-c1cccc(Cl)c1)N1CCCCC1
At 20 µM
  inhibition: 15% (inactive)

## CCN(CC)S(=O)(=O)c1cc(NS(=O)(=O)c2cccc(C(=O)O)c2)ccc1C
At 20 µM
  inhibition: 1.4% (inactive)

## COc1cc(N2CCCC2)c(OC)cc1/C=C(/C#N)c1ccc(F)cc1
At 20 µM
  inhibition: 15.6% (inactive)

## CCOc1ccc(/C=C/C2=Cc3c(sc(NC(=O)CSc4n[nH]c(N)n4)c3C#N)C(C)(C)C2)cc1
At 20 µM
  inhibition: 62.3% (active)

## CC1=NN(c2ccc(C)cc2)C(=O)/C1=C/c1ccc(-c2cc([N+](=O)[O-])ccc2O)o1
At 20 µM
  inhibition: 45.2% (inactive)

## CCCCC(CCC(=O)O)(C(=O)OCC)c1csc(Nc2ccc(C)cc2)n1 (centres undefined)
At 20 µM
  inhibition: 13.4% (inactive)

## CCOC(=O)c1cc2c(=O)n3cccc(C)c3nc2n(Cc2ccccc2Cl)c1=N
At 20 µM
  inhibition: -3.9% (inactive)

## CCN(CC)c1ccc(/C=C(\C#N)c2ccccn2)cc1
At 20 µM
  inhibition: 19.5% (inactive)

## O=c1c2ccccc2c(/C=N/NS(=O)(=O)c2ccccc2)c(O)n1-c1ccccn1
At 20 µM
  inhibition: 109% (active)
[1]
  inhibition: 78.3%

## CCCNc1c(F)c(F)c2c(C)c3ccccc3nc2c1F
At 20 µM
  inhibition: 51.8% (active)
[1]
  inhibition: 159%

## COc1ccccc1NC(=O)N(Cc1cc2cc(OC)c(OC)cc2[nH]c1=O)CC1CCCO1 (centres undefined)
At 20 µM
  inhibition: -1.5% (inactive)

## CCOC(=O)C1Cc2c([nH]c3ccccc23)CN1 (centres undefined)
At 20 µM
  inhibition: -0.5% (inactive)

## CC1=C(C#N)C(=O)NC(=O)/C1=C/c1ccc(-c2ccc(S(N)(=O)=O)cc2)o1
At 20 µM
  inhibition: 46.5% (inactive)

## CCOC(=O)c1cc(-c2cccs2)nc2c1c(C)nn2-c1ccccn1
At 20 µM
  inhibition: -2.7% (inactive)

## CCOC(=O)c1c(C)n(C)c2c(C)cc(O)c(OC(=O)CC)c12
At 20 µM
  inhibition: 1.5% (inactive)

## CCN(CC)c1ccc(/C=C(\C#N)c2nc(-c3cccs3)c(NC(C)=O)s2)cc1
At 20 µM
  inhibition: 122% (active)

## COc1cc([N+](=O)[O-])ccc1NC(=O)NCc1ccccn1
At 20 µM
  inhibition: -3.2% (inactive)

## N#Cc1c(NC(=O)CSc2nc(N)cc(=O)[nH]2)sc2c1CCCC2
At 20 µM
  inhibition: 0.4% (inactive)

## Cc1ccc(/C=C/C2=Cc3c(sc(NC(=O)CSc4n[nH]c(N)n4)c3C#N)C(C)(C)C2)o1
At 20 µM
  inhibition: 149% (inactive)

## O=C(Nc1ccc([N+](=O)[O-])cn1)C1CC2CCC1C2 (centres undefined)
At 20 µM
  inhibition: 1.2% (inactive)

## O=C(c1cc(S(=O)(=O)N2CCCCC2)ccc1Cl)N1CCOCC1
At 20 µM
  inhibition: 0.1% (inactive)

## O=C1CC(NNC(=O)c2ccccc2)C(=O)N1 (centres undefined)
At 20 µM
  inhibition: -0.3% (inactive)

## CN(C)CCN(C(=O)/C=C/c1cccs1)c1nc2ccc(F)cc2s1
At 20 µM
  inhibition: -3.5% (inactive)

## O=C(O)CCCCCNC(=O)c1ccc(C(=O)NCCCCCC(=O)O)cc1
At 20 µM
  inhibition: 0.3% (inactive)

## Cc1cc2c(n1-c1ccc(C(=O)O)cc1)CCCCC2
At 20 µM
  inhibition: 57.7% (active)

## O=C(O)Cn1c2ccccc2c2ccccc21
At 20 µM
  inhibition: -1% (inactive)

## CC(C)OC(=O)c1cccc2c1C(=O)c1ccccc1-2
At 20 µM
  inhibition: -0.7% (inactive)

## C[C@@H]1Cc2c(O)c(O)cc(O)c2C(=O)O1
At 20 µM
  inhibition: 27.3% (inactive)

## COc1ccc2cc(CN(CC3CCCO3)S(=O)(=O)c3ccccc3)c(=O)[nH]c2c1 (centres undefined)
At 20 µM
  inhibition: 1.4% (inactive)

## O=C(O)Cn1c2c(c3ccccc31)CSc1ccc(Cl)cc1-2
At 20 µM
  inhibition: 54.6% (active)

## Cc1cc(C)cc(OCC(=O)Nc2nc(-c3cccnc3)cs2)c1
At 20 µM
  inhibition: -0.2% (inactive)

## O=C(O)c1cc(-c2ccco2)nn1-c1cccc(Cl)c1
At 20 µM
  inhibition: 74.3% (active)

## COC(=O)Cc1cccc2c(=O)c3ccccc3oc12
At 20 µM
  inhibition: -2% (inactive)

## O=C(NC(=S)Nc1ccccc1[N+](=O)[O-])c1ccccc1
At 20 µM
  inhibition: -2.2% (inactive)

## c1ccc(Cn2c[n+](Cc3ccccc3)cn2)cc1
At 20 µM
  inhibition: -1.5% (inactive)
